The values that follow come from PubChem BioAssay.

By inhibition is commonly meant the change of the read-out against control, counted positive when it falls.

SMILES strings stand for the structures.

Assay [1] is described as follows: inhibitors of PAF-induced NFkB signaling in CF airway cells, dose response, cell-based, uHTS hits, panel, cytotoxicity readout (AID 624344). Conditions: CF bronchial epithelial cells, PAF-induced NFkB reporter inhibition, with PAF, run 1; at 79 µM (top of the series) unless noted.
Test in assay [2]: as above
Conditions: CF bronchial epithelial cells, PAF-induced NFkB reporter inhibition, with PAF, run 2; at 79 µM (top of the series) unless noted.

As to `Cc1ccc(-c2cc(C(=O)N/N=C/c3c(C)nn(-c4ccccc4)c3C)[nH]n2)cc1`, the inhibition in assay [1] worked out at 62.7%; in assay [2], 88.3%.
With `Cc1ccc(-c2onc3ccc(C(=O)/C=C/N(C)C)cc23)cc1`, the inhibition in assay [1] worked out at 101%; in assay [2] it was 113%.
The like results for `Cc1cccc(C(=O)N[C@H](C(=O)Nc2nc3ccccc3[nH]2)C(C)C)c1` were, in that order, 101% and 70.1%.
Taken in the same sequence, the figures for `COc1ccccc1NS(=O)(=O)c1ccc(-c2cnc(C3CC3)o2)cc1` were 82.8% and 97.8%.
For the compound `O=C(Oc1ccc(F)cc1C(=O)/C=C/c1cccs1)c1cccc([N+](=O)[O-])c1`, the figures for the inhibition in assay [1] and in assay [2] were 49.3% and 40.3%, respectively.
For `CCn1c(=O)c2c(cnn2C)c2ccccc21`, the inhibition in assay [1] stood at 117%; in assay [2], 103%.
With `O=c1cc(-c2ccccc2Cl)oc2c([N+](=O)[O-])c(O)cc(O)c12`, the inhibition in assay [1] was 101%; in assay [2] it was 109%.
Taken in the same sequence, the figures for `COc1cc(CCc2ccccc2)c(C(=O)O)c(O)c1C/C=C(/C)CCC=C(C)C` were 104% and 114%.
The like results for `Cc1ccc2c(c1)C(=O)C(=O)N2Cc1ccc(C(F)(F)F)cc1` were, in that order, 111% and 100%.
Taken in the same sequence, the figures for `O=C(NCc1cccnc1)/C(=C\c1ccc(-c2cccc(Cl)c2)o1)S(=O)(=O)c1ccccc1` were 101% and 99.2%.
For `COc1ccccc1[C@]1(C)ON(c2ccccc2C(F)(F)F)C1=O`, the inhibition is 105% in assay [1] and 109% in assay [2].
On to `CCOC(=O)C1(C(=O)OCC)COC(=O)C1CN1Cc2cc3ccccc3nc2C1` (stereo not drawn), for which the inhibition in assay [1] turned out to be 65.1%; in assay [2], 65.6%.
The like results for `FC(F)(F)c1nnc2c(Sc3ccccc3)nc3ccccc3n12` were, in that order, 92.8% and 88.4%.
For the compound `CN(C)CCCN(C(=O)CCOc1ccccc1)c1nc2c(F)cccc2s1`, the inhibition in assay [1] worked out at 99.3%; in assay [2], 99.1%.
Taken in the same sequence, the figures for `O=S(=O)(CC(CN1CCCC1)N1CCCC1)c1ccc2ccccc2c1` (stereo not drawn) were 96.4% and 92.7%.
Taken in the same sequence, the figures for `COc1ccc2ncn(-c3ccccc3)c2c1` were 104% and 101%.
For `CC1CCN(Cc2c(C(=O)N/N=C/c3ccc(C(C)(C)C)cc3)nnn2-c2nonc2N)CC1`, the inhibition in assay [1] turned out to be 98.1%; in assay [2], 108%.
The like results for `O=C1NC(c2cccc3ccccc23)Nc2ccc(Cl)cc21` (stereo not drawn) were, in that order, 61.5% and 99.9%.
In the case of `CN(Cc1ccco1)c1ncnc2ccc(-c3ccoc3)cc12`, the values for the inhibition in assay [1] and in assay [2] were 114% and 101%, respectively.
Taken in the same sequence, the figures for `NC1(C(=O)O)CSSC1` were 112% and 103%.
As for `CN(C)CCCN(C(=O)CCSc1ccccc1)c1nc2cc3c(cc2s1)OCO3`, the values for the inhibition in assay [1] and in assay [2] were 106% and 116%, respectively.
The like results for `Cc1ccc(S(=O)(=O)N2[C@@H](c3ccc(C(C)(C)C)cc3)C(C(=O)O)=CC[C@H]2c2ccc(C(C)C)cc2)cc1` were, in that order, 65% and 115%.
`O=C(NCCCSc1ccccc1)c1cc(Cl)ccc1O`: the figures for the inhibition in assay [1] and in assay [2] were 106% and 117%, respectively.
For `COc1cc2oc(=O)cc(-c3ccc(-c4ccc(N(C)C)cc4)cc3)c2c(OC)c1OC`, the inhibition was found to be 54.9% in assay [1] and 69.4% in assay [2].
The like results for `Cc1nnc(SCC(=O)N2CCC(c3noc4ccc(F)cc34)CC2)s1` were, in that order, 101% and 112%.
For `CCOc1cc2c(cc1O)C(=NO)CC1C2CCC2(C)C(O)CCC12` (stereo not drawn), the inhibition in assay [1] was found to be 103%; in assay [2], 112%.
`CCOC(=O)c1c(-c2ccc(C)cc2)csc1NC(=O)c1ccc(N2C(=O)CCC2=O)cc1`: the inhibition in assay [1] came out at 30.1%; in assay [2], 81.4%.
The like results for `COc1ccc(-c2csc3ncnc(NCCN4CCOCC4)c23)cc1` were, in that order, 112% and 100%.
Taken in the same sequence, the figures for `COc1ccc(S(=O)(=O)c2c(O)c3ccc(C(=O)Nc4ccccc4Cl)cc3[nH]c2=O)cc1` were 96.9% and 106%.
Consider `NC(=O)c1nsc(C(=O)N(c2ccccc2)C(C(=O)NCc2ccc(F)cc2)c2ccc(O)cc2)c1N` (stereo not drawn), for which the inhibition in assay [1] turned out to be 102%; in assay [2] it was 108%.
As for `O=C(CN1C(=O)CCC1=O)Nc1nc(-c2nc3ccccc3s2)cs1`, the inhibition is 84.7% in assay [1] and 85.9% in assay [2].
With `Cc1c(O)ccc2c(-c3ccccc3)cc(=O)oc12`, the figures for the inhibition in assay [1] and in assay [2] were 105% and 114%, respectively.
Take `COc1ccc(-c2oc3ccc(-c4ccc5c(c4)OCO5)cc3c2C#CC2(O)CCCCC2)cc1`: the inhibition in assay [1] was 101%; in assay [2], 91.6%.
Turning to `CCOC(=O)c1[nH]c(C)c(C(=O)N2CCc3ccccc32)c1C`, the inhibition was found to be 34.1% in assay [1] and 43.6% in assay [2].
Consider `CC1CCN(CC(CS(=O)(=O)c2ccc([N+](=O)[O-])cc2)N2CCC(C)CC2)CC1` (stereo not drawn), for which the inhibition in assay [1] came out at 101%; in assay [2] it was 104%.
For the compound `Cc1ncc(CO)c2c1Oc1nc(-c3ccccc3F)nc(SCC(=O)N(C)c3ccccc3)c1C2`, the inhibition in assay [1] was found to be 105%; in assay [2] it was 102%.
For the compound `COc1ccc(C(=O)N[C@H](C(=O)Nc2nc3ccccc3[nH]2)C(C)C)cc1`, the inhibition in assay [1] worked out at 99.8%; in assay [2], 102%.
Turning to `Cc1ccc(C)c(S(=O)(=O)N(C(=O)c2ccncc2)c2ccc(OC(=O)c3ccncc3)cc2)c1`, the values for the inhibition in assay [1] and in assay [2] were 104% and 118%, respectively.
For the compound `O=[N+]([O-])c1ccc(NC(=S)NCCc2ccc(F)cc2)cc1`, the inhibition in assay [1] stood at 115%; in assay [2], 105%.
Turning to `COc1cccc(-c2ccc3ncnc(NCc4cccs4)c3c2)c1`, the inhibition in assay [1] came to 117%; in assay [2] it was 99.9%.
As to `CCOC(=O)c1ccc(-n2[nH]c(-c3ccccc3)cc2=O)cc1`, the inhibition was determined as 113% in assay [1] and 93.3% in assay [2].
The like results for `C=C1C(=O)O[C@@]23[C@H]1CC[C@@H](C)[C@@H]2CC[C@@]1(C)O[C@@H]31` were, in that order, 113% and 105%.
Taken in the same sequence, the figures for `CCCN(CC)c1ncnc2[nH]ncc12` were 106% and 108%.
Consider `Cc1cnc(C=O)c2cccc([N+](=O)[O-])c12`, for which the inhibition in assay [1] is 110%; in assay [2], 106%.
